# PMC7862700, “An all-to-all approach to the identification of sequence-specific readers for epigenetic DNA modifications on cytosine”
# Columns and labels:
# Experiment in all cases: DAPPL (digital affinity profiling via proximity ligation, sequencing); 10 mM Tris-HCl pH 7.5, 50 mM NaCl, 1 mM DTT, 4% glycerol, room temperature, 30 min; GST-TFs on glutathione beads, 16-mer random dsDNA library, 0.1% formaldehyde crosslink after washing; high values mean tight binding
# Conditions in all cases: protein: recombinant; tags: N-terminal GST; dsDNA, one strand shown
# FLI1 = molecular target: T1, FLI1 (Homo sapiens, UniProt Q01543 1-452)
# T1 sequence: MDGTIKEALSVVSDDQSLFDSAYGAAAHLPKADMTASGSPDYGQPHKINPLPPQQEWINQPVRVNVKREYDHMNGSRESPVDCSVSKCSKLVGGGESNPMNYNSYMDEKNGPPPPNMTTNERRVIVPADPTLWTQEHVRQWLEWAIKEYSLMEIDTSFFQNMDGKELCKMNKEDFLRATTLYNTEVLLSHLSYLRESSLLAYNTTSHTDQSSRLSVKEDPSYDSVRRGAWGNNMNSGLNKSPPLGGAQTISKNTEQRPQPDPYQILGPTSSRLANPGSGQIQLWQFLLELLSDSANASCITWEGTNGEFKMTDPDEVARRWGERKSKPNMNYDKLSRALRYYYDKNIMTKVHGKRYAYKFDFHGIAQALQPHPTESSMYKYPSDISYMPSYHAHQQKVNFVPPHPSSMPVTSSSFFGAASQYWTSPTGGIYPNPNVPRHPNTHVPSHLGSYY
# In short: (§1)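 Binding signal is defined as a hexamer's read frequency for one factor over its frequency for the tag-only sample. To obtain reads, GST-fused human transcription factors were expressed in yeast, captured on glutathione beads, barcoded with DNA and pooled with that sample. Pools met 200 nmole of a 16-mer random double-stranded DNA library in Tris/NaCl/DTT/glycerol buffer for 30 min at room temperature before washing, 0.1% formaldehyde crosslinking, proximity ligation (BsaI/T4 ligase, 1 h, 37 °C), PCR and Illumina NextSeq500 sequencing.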
# ELK1 = molecular target: T2, ELK1 (Homo sapiens, UniProt P19419 1-428)
# T2 sequence: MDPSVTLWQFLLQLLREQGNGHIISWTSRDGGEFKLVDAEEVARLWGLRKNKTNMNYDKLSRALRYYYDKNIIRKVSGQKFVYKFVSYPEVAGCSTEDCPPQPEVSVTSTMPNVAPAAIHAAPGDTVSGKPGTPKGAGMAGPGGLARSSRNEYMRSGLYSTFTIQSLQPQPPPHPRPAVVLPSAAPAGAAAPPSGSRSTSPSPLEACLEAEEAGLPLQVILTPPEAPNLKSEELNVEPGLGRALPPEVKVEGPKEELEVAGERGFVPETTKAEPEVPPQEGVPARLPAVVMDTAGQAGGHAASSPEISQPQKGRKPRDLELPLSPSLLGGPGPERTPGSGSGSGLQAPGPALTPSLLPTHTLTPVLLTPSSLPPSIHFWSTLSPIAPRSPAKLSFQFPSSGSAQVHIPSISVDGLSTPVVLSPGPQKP
# In short: as §1
# GABPA = molecular target: T3, GABPA (Homo sapiens, UniProt Q06546 1-454)
# T3 sequence: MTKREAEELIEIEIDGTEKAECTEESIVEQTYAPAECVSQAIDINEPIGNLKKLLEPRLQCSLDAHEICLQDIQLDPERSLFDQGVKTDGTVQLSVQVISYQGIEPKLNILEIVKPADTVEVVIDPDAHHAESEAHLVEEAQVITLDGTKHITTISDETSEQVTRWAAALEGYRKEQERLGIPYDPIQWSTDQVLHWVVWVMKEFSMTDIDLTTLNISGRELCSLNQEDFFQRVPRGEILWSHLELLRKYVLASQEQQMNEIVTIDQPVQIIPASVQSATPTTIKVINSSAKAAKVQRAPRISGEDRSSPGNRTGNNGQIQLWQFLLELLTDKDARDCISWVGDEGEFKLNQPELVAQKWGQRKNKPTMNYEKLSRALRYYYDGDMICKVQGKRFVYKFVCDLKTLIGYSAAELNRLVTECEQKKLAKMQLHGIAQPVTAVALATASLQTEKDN
# In short: as §1
# ERG = molecular target: T4, ERG (Homo sapiens, UniProt P11308 1-479)
# T4 sequence: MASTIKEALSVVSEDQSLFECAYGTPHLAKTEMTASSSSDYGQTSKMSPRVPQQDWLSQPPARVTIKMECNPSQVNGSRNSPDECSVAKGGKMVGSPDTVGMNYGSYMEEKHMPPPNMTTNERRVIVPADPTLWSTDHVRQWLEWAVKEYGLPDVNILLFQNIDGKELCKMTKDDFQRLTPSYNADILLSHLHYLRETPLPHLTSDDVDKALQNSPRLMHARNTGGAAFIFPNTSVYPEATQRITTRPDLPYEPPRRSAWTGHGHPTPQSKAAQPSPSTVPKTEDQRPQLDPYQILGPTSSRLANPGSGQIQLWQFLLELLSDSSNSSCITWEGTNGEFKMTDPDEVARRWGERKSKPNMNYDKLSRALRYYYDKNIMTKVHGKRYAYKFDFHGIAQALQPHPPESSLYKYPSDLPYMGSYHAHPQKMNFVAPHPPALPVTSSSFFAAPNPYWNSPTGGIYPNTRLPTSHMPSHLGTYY
# In short: as §1
# ELF1 = ELF1 (Homo sapiens, UniProt P32519 1-619)
# ELF1, sequence (P32519 whole entry): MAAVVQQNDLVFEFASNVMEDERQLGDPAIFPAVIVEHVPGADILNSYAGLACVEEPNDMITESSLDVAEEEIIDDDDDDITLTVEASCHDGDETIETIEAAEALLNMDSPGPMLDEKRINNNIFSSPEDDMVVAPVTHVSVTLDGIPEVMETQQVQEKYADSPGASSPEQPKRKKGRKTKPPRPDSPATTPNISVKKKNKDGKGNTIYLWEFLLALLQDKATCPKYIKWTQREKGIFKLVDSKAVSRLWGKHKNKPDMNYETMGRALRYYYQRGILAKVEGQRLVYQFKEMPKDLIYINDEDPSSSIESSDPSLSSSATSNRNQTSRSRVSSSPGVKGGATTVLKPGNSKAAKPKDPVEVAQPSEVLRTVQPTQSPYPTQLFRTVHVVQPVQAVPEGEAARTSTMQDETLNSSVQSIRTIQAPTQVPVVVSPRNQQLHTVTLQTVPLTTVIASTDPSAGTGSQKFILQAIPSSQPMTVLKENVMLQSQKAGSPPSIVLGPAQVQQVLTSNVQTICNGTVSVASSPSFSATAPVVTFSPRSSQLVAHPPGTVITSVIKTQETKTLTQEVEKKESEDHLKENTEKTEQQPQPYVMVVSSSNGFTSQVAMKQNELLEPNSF
# In short: as §1
# EHF = molecular target: T5, EHF (Homo sapiens, UniProt Q9NZC4 1-300)
# T5 sequence: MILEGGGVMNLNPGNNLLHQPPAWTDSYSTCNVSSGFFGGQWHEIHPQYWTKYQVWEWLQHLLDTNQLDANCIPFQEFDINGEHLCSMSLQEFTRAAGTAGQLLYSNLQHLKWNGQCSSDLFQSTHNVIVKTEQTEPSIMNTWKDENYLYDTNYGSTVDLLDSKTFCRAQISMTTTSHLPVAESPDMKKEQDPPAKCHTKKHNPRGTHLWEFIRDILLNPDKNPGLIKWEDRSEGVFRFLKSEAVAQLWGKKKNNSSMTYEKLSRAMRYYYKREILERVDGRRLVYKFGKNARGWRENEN
# In short: as §1
# SPI1 = SPI1 (Homo sapiens, UniProt P17947 1-270)
# In short: as §1
# SPIB = SPIB (Homo sapiens, UniProt Q01892 1-262)
# SPIB, sequence (Q01892 whole entry): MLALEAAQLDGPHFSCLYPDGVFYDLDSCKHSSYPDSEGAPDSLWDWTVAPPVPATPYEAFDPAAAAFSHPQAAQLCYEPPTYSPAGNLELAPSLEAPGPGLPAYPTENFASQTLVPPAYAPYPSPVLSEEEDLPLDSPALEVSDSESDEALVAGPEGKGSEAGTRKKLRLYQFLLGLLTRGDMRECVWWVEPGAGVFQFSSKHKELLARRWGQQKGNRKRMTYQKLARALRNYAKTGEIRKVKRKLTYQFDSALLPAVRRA
# In short: as §1
# ELK3 = molecular target: T6, ELK3 (Homo sapiens, UniProt P41970 1-407)
# T6 sequence: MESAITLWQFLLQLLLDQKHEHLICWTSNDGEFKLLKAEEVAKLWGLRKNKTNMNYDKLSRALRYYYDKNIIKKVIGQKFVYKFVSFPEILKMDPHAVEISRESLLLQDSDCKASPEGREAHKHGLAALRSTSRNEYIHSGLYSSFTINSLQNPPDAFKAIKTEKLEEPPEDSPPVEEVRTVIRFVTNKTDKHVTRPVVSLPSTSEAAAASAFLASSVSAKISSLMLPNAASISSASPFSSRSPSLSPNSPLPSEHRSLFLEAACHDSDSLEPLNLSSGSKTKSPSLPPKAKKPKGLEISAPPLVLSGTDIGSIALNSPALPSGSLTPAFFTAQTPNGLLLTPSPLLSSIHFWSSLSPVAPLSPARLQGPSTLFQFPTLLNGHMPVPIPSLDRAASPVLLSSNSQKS
# In short: as §1
sequence,measurement,setting,value
CTCTTG,binding signal,FLI1,"1.4 fold enrichment (6-mer frequency, TF over GST control)"
same,binding signal,ELK1,"1.33 fold enrichment (6-mer frequency, TF over GST control)"
same,binding signal,GABPA,"1.41 fold enrichment (6-mer frequency, TF over GST control)"
same,binding signal,ERG,"1.29 fold enrichment (6-mer frequency, TF over GST control)"
same,binding signal,ELF1,"1.36 fold enrichment (6-mer frequency, TF over GST control)"
same,binding signal,EHF,"1.3 fold enrichment (6-mer frequency, TF over GST control)"
same,binding signal,SPI1,"1.3 fold enrichment (6-mer frequency, TF over GST control)"
same,binding signal,SPIB,"1.43 fold enrichment (6-mer frequency, TF over GST control)"
same,binding signal,ELK3,"1.53 fold enrichment (6-mer frequency, TF over GST control)"
